{"source": "PubChem BioAssay AID2501", "about": "(Southern Research Specialized Biocontainment Screening …, 2010)", "note": "About 1,200 (55%) of roughly 2,200 compounds were called active. No cut-off is given here; in the data, nearly all actives have IC50 up to about 92 µM. So high a share suggests a set chosen from earlier hits. The list shows a part of the results."}
{"assay": "counter assay for TAg ATPase ADP read-out – biochemical, ADP-Hunter, fluorescence, counter-screen (AID 2501);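 note: purified T antigen ATPase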", "settings": "series mostly up to 100 µM"}
{"compound": "CSS(=O)(=O)c1cccc2cccnc12", "IC50": "inactive"}
{"compound": "Cc1n[nH]c(=O)nc1Nc1ccc(O)cc1", "IC50": "2.48 µM (active)"}
{"compound": "Oc1ccc(-c2nc(-c3ccc(F)cc3)c(-c3ccncc3)[nH]2)cc1", "IC50": "8.21 µM (active)"}
{"compound": "COc1ccc(/C=N/NC(=O)c2cc(O)c(O)c(O)c2)cc1Cn1cc([N+](=O)[O-])cn1", "IC50": "inactive"}
{"compound": "CC(=O)NCCC1CCCCN1Cc1nc(Cc2cccc(C(F)(F)F)c2)no1", "note": "(stereo not drawn)", "IC50": "inactive"}
{"compound": "COc1ccc(Nc2ccc(Cl)cc2)c(C(=O)O)c1", "IC50": "9.23 µM (active)"}
{"compound": "O=c1c2ccccc2sn1-c1nccs1", "IC50": "14.1 µM (active)"}
{"compound": "COC(=O)/C(=C/Nc1ccc(O)cc1)[N+](=O)[O-]", "IC50": "3.8 µM (active)"}
{"compound": "C/C(CC(=O)Nc1ccc(N(C)C)cc1)=N\\NC(=O)c1ccc([N+](=O)[O-])cc1Cl", "IC50": "6.47 µM (active)"}
{"compound": "O=C1NC(=NCc2ccccc2)S/C1=C/c1ccc(O)cc1", "IC50": "8.9 µM (active)"}
{"compound": "CCc1nc(SCC(=O)Nc2ccc(N(C)C)cc2)n[nH]1", "IC50": "6.73 µM (active)"}
{"compound": "C=CCOC(=O)C1=C[C@@H](c2ccc3c(c2)OCO3)C[C@@H](OCCCCO)O1", "IC50": "inactive"}
{"compound": "COc1ccccc1C(NC(C)=O)c1c(O)ccc2ccc(O)cc12", "note": "(stereo not drawn)", "IC50": "inactive"}
{"compound": "O=[N+]([O-])c1ccc(N2CCN(c3ccc(O)cc3)CC2)cn1", "IC50": "5.49 µM (active)"}
{"compound": "CC(=O)N1CC[n+]2c(-c3ccc([N+](=O)[O-])cc3)csc21", "IC50": "inactive"}
{"compound": "COc1cc(OC)c2c(c1O)OC(c1ccccc1)CC2=O", "note": "(stereo not drawn)", "IC50": "inactive"}
{"compound": "Cc1nc(SCC(=O)N2CCOCC2)c2ccsc2n1", "IC50": "inactive"}
{"compound": "O=C1c2ccccc2NC2(CCCCC2)N1c1ccc(O)cc1", "IC50": "5.01 µM (active)"}
{"compound": "O=C1OCC(CO)(CO)N=C1NNc1ccccc1Cl", "IC50": "9.24 µM (active)"}
{"compound": "O=C(CN1C(=O)/C(=C/c2ccco2)SC1=S)Nc1ccc(O)c(C(=O)O)c1", "IC50": "inactive"}
{"compound": "O=S(=O)(Nc1cc(Sc2cccc3cccnc23)c(O)c2ccccc12)c1ccc(F)cc1", "IC50": "inactive"}
{"compound": "CCn1c(/C=C/c2ccc(O)c(O)c2)nc2ccccc2c1=O", "IC50": "64.8 µM (active)"}
{"compound": "COc1ccc(C2=CC3=C(Br)C(=O)C(C)(OC(=O)c4cccs4)C(=O)C3=CO2)cc1", "note": "(stereo not drawn)", "IC50": "inactive"}
{"compound": "O=C1c2sc3nc4n(c(=O)c3c2CCC1Br)CCCCC4", "note": "(stereo not drawn)", "IC50": "inactive"}
{"compound": "O=C1CC(c2ccccc2)c2cccc(F)c21", "note": "(stereo not drawn)", "IC50": "inactive"}
{"compound": "O=C1ON=C(c2ccccc2)/C1=C/c1ccc(O)c(O)c1", "IC50": "7.26 µM (active)"}
{"compound": "Nc1nc(-c2cccs2)c(NC(=O)c2ccccc2)s1", "IC50": "10.4 µM (active)"}
{"compound": "COc1cc(/C=N\\Nc2cc(=O)n(C)c(=O)n2C)ccc1O", "IC50": "4.97 µM (active)"}
{"compound": "CC(=O)c1cc2c(O)c(O)ccc2o1", "IC50": "7.04 µM (active)"}
{"compound": "Cc1nnc(C)c2c(C)n(-c3ccc4ncccc4c3)c(C)c12", "IC50": "inactive"}
{"compound": "COc1cc(/C=C(\\C#N)C(=O)N2CCc3ccccc32)ccc1O", "IC50": "2.3 µM (active)"}
{"compound": "O=S(=O)(Nc1c(S(=O)(=O)c2ccccc2)c2nc3ccccc3nc2n1C1CCCCC1)c1ccccc1", "IC50": "inactive"}
{"compound": "CC(C)Nc1nc(Cl)nc(Nc2ccccc2)n1", "IC50": "inactive"}
{"compound": "CCN(CC)S(=O)(=O)c1ccc(OC)c(NC(=S)Nc2cccc(C)c2)c1", "IC50": "inactive"}
{"compound": "CC(=O)N(C1=C(Cl)C(=O)c2ccccc2C1=O)c1ccc(C(=O)O)cc1", "IC50": "inactive"}
{"compound": "CC(=O)c1cccc(S(=O)(=O)N2CCCC(c3nc(-c4ccc(C)o4)no3)C2)c1", "note": "(stereo not drawn)", "IC50": "inactive"}
{"compound": "COc1cc(SC#N)ccc1N=Cc1c(C)[nH]n(-c2ccc(C)cc2)c1=O", "IC50": "inactive"}
{"compound": "CN(C)c1oc(-c2ccccc2[N+](=O)[O-])nc1C#N", "IC50": "inactive"}
{"compound": "COc1cc(/C=C2/C(C)=C(C#N)c3nc(N)c(C#N)c(C)c32)ccc1OCC(=O)O", "IC50": "inactive"}
{"compound": "O=C1CCCC2=C1C(c1ccc(Br)cc1)c1c([nH]c(=S)[nH]c1=O)N2", "note": "(stereo not drawn)", "IC50": "92 µM (active)"}
{"compound": "COc1ccc(C(=O)/C=C(\\C)Nc2ccc(NC(C)=O)cc2)cc1", "IC50": "17.8 µM (active)"}
{"compound": "COc1ccc(N=Cc2c(O)cc(C)oc2=O)cc1", "IC50": "6.29 µM (active)"}
{"compound": "COc1cc(/C=C(\\C#N)C(=O)N2CCCCC2)ccc1O", "IC50": "5.73 µM (active)"}
{"compound": "CC(=O)NS(=O)(=O)c1ccc(NC(=S)NC(=O)Cc2ccccc2)cc1", "IC50": "inactive"}
{"compound": "Cc1cc2c(n1-c1ccc(C(=O)O)cc1)CCCCC2", "IC50": "inactive"}
{"compound": "CC(C)N=C(NC#N)SCc1ccc(Br)cc1", "IC50": "inactive"}
{"compound": "C=CCOc1ccc(C2NC(=S)NC(c3ccccc3)=C2C(C)=O)cc1OC", "note": "(stereo not drawn)", "IC50": "inactive"}
{"compound": "Cc1sc2nc(CSCC(=O)N(C)CC(=O)Nc3ccc(F)cc3)[nH]c(=O)c2c1C", "IC50": "inactive"}
{"compound": "COc1ccc(Cl)cc1NC(=S)N1CCC(c2ccc(C)cc2)C1", "note": "(stereo not drawn)", "IC50": "inactive"}
{"compound": "NS(=O)(=O)c1ccc(N/N=C/c2ccc[nH]2)c([N+](=O)[O-])c1", "IC50": "14.6 µM (active)"}
{"compound": "O=C(O)C1Nc2ccc(OC(F)(F)F)cc2C2C=CCC12", "note": "(stereo not drawn)", "IC50": "inactive"}
{"compound": "N=C1/C(=C\\c2ccc(SCc3ccco3)o2)C(=O)N=C2SC=NN12", "IC50": "inactive"}
{"compound": "Cc1cc(Cl)ccc1OCCn1cncn1", "IC50": "inactive"}
{"compound": "O=C(Cn1c(=O)n(Cc2ccco2)c(=O)c2c3c(sc21)CCCCC3)c1ccccc1", "IC50": "inactive"}
{"compound": "O=C(NCc1ccc(F)cc1)C(=O)NCC1OCCN1S(=O)(=O)c1cccs1", "note": "(stereo not drawn)", "IC50": "inactive"}
{"compound": "COc1cc(/C=C2\\C(=N)N3N=C(S(C)(=O)=O)SC3=NC2=O)ccc1OS(=O)(=O)c1ccc(C)cc1", "IC50": "28.6 µM (active)"}
{"compound": "O=S(=O)(Nc1cccc(C(F)(F)F)c1)c1cnc[nH]1", "IC50": "inactive"}
{"compound": "COc1cc(O)ccc1C(=O)CCc1ccc(O)cc1", "IC50": "6.75 µM (active)"}
{"compound": "Cc1cc(C)c2c(=O)n(CC(=O)N3CCC(N4CCCCC4)CC3)sc2n1", "IC50": "inactive"}
{"compound": "Cc1cccc(C(=O)Nc2ccc(O)cc2)c1", "IC50": "4.37 µM (active)"}
{"compound": "CCCCC1(C)OC(=O)C(=Cc2ccc(-c3ccc(Cl)c(C(=O)O)c3)o2)C(=O)O1", "note": "(stereo not drawn)", "IC50": "inactive"}
{"compound": "NN/C(=C\\[N+](=O)[O-])Nc1ccc(Cl)cc1", "IC50": "inactive"}
{"compound": "COc1ccc(-n2c(=O)c3c4c(sc3n3c(=S)[nH]nc23)COC(C(C)C)C4)cc1", "note": "(stereo not drawn)", "IC50": "16.3 µM (active)"}
